The values below come from PubChem BioAssay (NCI).

Each structure is given as a SMILES string. “And” between values parts separate entries of the source, which are not always exact repeats. Equal values may be shown once. This is part of a sample that, as a whole, favours compounds with a hit. Of some 83,000 tested, about 20% had one in any assay.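 Activity criterion: percent growth below 10, measured after cells in 96-well plates were exposed to a single compound concentration for 48 hours.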 The source made the active and inactive calls.

This test deals with MDA-MB-468 breast. Kind of test: NCI-60 one-dose screen, 48 h (100 = growth as untreated, 0 = no growth, -100 = all killed). The note with it: 10 µM unless noted.
Turning to `COc1cc2c(cc1-c1c(C)noc1C)ncc1nc(C3CCCCC3)n([C@@H](C)COC(F)F)c12`, the growth was 32.6% (inactive).

For the compound `Nc1c(-c2nc3ccccc3c(=O)[nH]2)nnn1-c1ccc(Cl)cc1`, the growth was 105% (inactive).

Consider `CC1=C([Se]CC(OC(=O)[C@@H](CO)NC(=O)OC(C)(C)C)C(=O)NCCCCCC(=O)OCc2ccccc2)C(=O)c2ccccc2C1=O` (stereo not given in full), for which the growth is -83.7% (active).

Take `CCC[S@@](=O)c1ccc2nc(NC(=O)OC)[nH]c2c1`: the growth was 68.5% (inactive).

Regarding `CN1CCN(Cc2ccc(NC(=O)c3[nH]ncc3Nc3ccnc4ccnn34)cc2)CC1`, the growth is 65.6% (inactive).

On to `CN(C)c1ccc2nc3ccc(=[N+](C)C)c([N+](=O)[O-])c-3sc2c1`, for which the growth was 0.864% (active).

Consider `CN1C(=O)/C(=C/c2ccc(C(=O)Nc3ncc(Cc4cccc(C(F)(F)F)c4)s3)cc2)SC1=S`, for which the growth is -2.76% (active).

As for `CCn1cc(Cc2cc(C(=O)Nc3cc4cc(OC)c(OC)cc4c(C)n3)ccc2Cl)cn1`, the growth was 35.5% (inactive).

In the case of `Nc1nc(Nc2ccccc2)c2ncn(Cc3ccc4c(c3)OCO4)c2n1`, the growth was 13.4% (inactive).

`O=C1/C(=C/c2ccc(O)cc2O)N=C2SCCCN12`: the growth is 96.1% (inactive).

Take `CCCOc1ccc2nc(NC(=O)OC)[nH]c2c1`: the growth is -3.99% (active).

On to `COc1ccc(-c2nnc(N3CCN(C(=O)CN4CCN(c5ccccc5)CC4)CC3)nc2-c2ccc(OC)cc2)cc1`, for which the growth is 41.4% (inactive).

Turning to `NC(N)=Nc1ccc(Oc2cccc(Nc3ccc(Cl)cc3)c2)cn1`, the growth is -27.9% (active).

For `CCCCC1COc2cccc3c(SCC(=O)N(C)c4cccc(Cl)c4)cc[n+]1c23` (stereo not given), the growth is 104% (inactive).

In the case of `CCCCCCCCCC(=O)Oc1ccc(/C(=C(/C)c2ccccc2)c2ccc(OCCN3CCCC3)cc2)cc1`, the growth was -29.4% (active).

As for `Cn1c2ccccc2c2nn(Cc3ccccc3)c(=O)nc21`, the growth is 106% (inactive).

As to `CC(=[N-])N1CCC[C@@H](Nc2c3ccccc3nc3ccccc23)C1.[Cl][Pt].[NH-]CCC[NH-]`, the growth is -10.4% (active).

Turning to `Cc1ccc(-c2nc(SCC(=O)c3ccc(C#N)cc3)[nH]c(=O)c2C#N)cc1`, the growth was 120% (inactive).

Consider `CN1CCN(c2nc(-c3csc(-c4cccs4)n3)cc3ccccc23)CC1`, for which the growth is 20.3% (inactive).

Take `CC(C)(C)C(=O)/C=c1/[nH]c(=O)/c(=C/c2ccccc2O)s1`: the growth is 17.2% (inactive).

As for `Cc1cc(C#Cc2ccc(C(C)(C)C)cc2)ccc1-n1c(/C=C/c2c(Cl)cccc2Cl)nc2ccccc2c1=O`, the growth is 91.1% (inactive).

Regarding `FC(F)(F)c1ccc(Cn2cc(CSc3nc4ccccc4s3)nn2)cc1`, the growth is 98.7% (inactive).

For the compound `Cc1ccc(S(=O)(=O)N/N=C\c2cc(Cl)ccc2O)cc1`, the growth was 68.4% (inactive).

As to `COc1cc2oc(-c3cccc(NC(=O)c4cc(NC(=O)[C@H](C)N)ccc4Cl)c3)cc(=O)c2c(OC)c1OC`, the growth was 91.1% (inactive).

As to `CN1CCN(Cc2ccc(NC(=O)c3cncc(C#Cc4cnc5ccc(OCC(F)F)nn45)c3)cc2C(F)(F)F)CC1`, the growth was -65.5% (active).

As to `Cc1cc2nc3c4cc([N+](=O)[O-])ccc4n(CCN(C)C)c3nc2cc1C`, the growth was -39.1% (active).

For the compound `CCOC(=O)N(O)c1ccc(/C=C/c2ccccc2)cc1`, the growth was -59.5% (active) and -52.6% (active).

Consider `N#C/C(=C\c1ccc(Cl)cc1Cl)C(N)=O`, for which the growth was 96.3% (inactive).

For the compound `COc1ccc(C2=NN(C=O)C(c3cccc(Nc4ccnc5cc(Cl)ccc45)c3)C2)cc1` (stereo not given), the growth is -3.92% (active).

Turning to `COc1cc(CC#N)c([N+](=O)[O-])cc1OC`, the growth was 100% (inactive).

Consider `CS(=O)(=O)c1ccc(-c2nc3ccccn3c2-c2nc3ccc([N+](=O)[O-])cc3[nH]2)cc1`, for which the growth is 104% (inactive).

`CCOC(=O)c1c2c(cn1Cc1ccccc1)-c1oncc1CC2`: the growth is 105% (inactive).

Consider `O=C1c2cccnc2C(=O)c2c1c(C(=O)OCCN1CCCCC1)c1ccccn21`, for which the growth was -16.6% (active).

Regarding `CNCc1cccc2c1OCCOCCOCCNS(=O)(=O)c1ccc(cc1)-c1cnc(N)c(n1)C(=O)N2`, the growth was 35.6% (inactive).

In the case of `C=CCNc1nc(O)c(/C=C2\C=Nc3ncccc32)s1`, the growth was 1.02% (active).

For `CCOC(=O)c1cnn(-c2nc(-c3ccc(F)cc3)c(C#N)c(N3CCOCC3)n2)c1N`, the growth was 92.6% (inactive).

Consider `Nc1ccc2c(c1)Cc1cc(NC(=O)C(F)(F)F)ccc1-2`, for which the growth was 75.7% (inactive).

Turning to `O=Cc1c[nH]c2ccc(NC(=O)OCc3ccccc3)cc12`, the growth is 109% (inactive).

With `CC(C)CCC[C@@H](C)[C@H]1CC[C@H]2[C@@H](Nc3ccc(O)cc3)CCC[C@]12C`, the growth was -13.8% (active).

Consider `CC1(C)CC[C@]23CC[C@]4(C)[C@H](CC[C@@H]5[C@@]6(C)CCCN(CO)C(C)(C)[C@@H]6CC[C@]54C)[C@H]2[C@H]1OC3`, for which the growth is 84.9% (inactive).
